Test results: the supplement of paper PMC3545927
This is one part of the list. The true hit rate is not given.

B1: HC2306 (peptide)
chain: CAMVPCHRPSAGNASASA
B2: HC95 (peptide)
chain: CAVVCSSMSYAGNASASA
B3: HC1358 (peptide)
chain: CAPGDPDLSDAGNASASA
B4: FS-2291 (peptide)
chain: CARQKRQLWDAGNASASA
B5: FS-3202 (peptide)
chain: CARQKRAWITAGNASASA
B6: HC459 (peptide)
chain: CACGSGPWITAGNASASA
B7: FS-2756 (peptide)
chain: CARQKRQNKEAGNASASA
B8: FS-2360 (peptide)
chain: CARQKRAVATAGNASASA
B9: HC528 (peptide)
chain: CALWMMLLISAGNASASA
B10: HC1050 (peptide)
chain: CASTLPGNPAAGNASASA
B11: FS-3211 (peptide)
chain: CARSRRWKVKAGNASASA
B12: FS-2607 (peptide)
chain: CARSRRCLRDAGNASASA
B13: FS-2187 (peptide)
chain: CARSRRCTCFAGNASASA
B14: FS-2382 (peptide)
chain: CARSRRNVVMAGNASASA
B15: FS-2814 (peptide)
chain: CARSRRAQPPAGNASASA
B16: FS-2817 (peptide)
chain: CARSRRKLMVAGNASASA
B17: FS-2239 (peptide)
chain: CARSRRALPPAGNASASA
B18: HC2529 (peptide)
chain: CASTPCSYHLAGNASASA
B19: HC2207 (peptide)
chain: CAEVVTSFWVAGNASASA
B20: HC2484 (peptide)
chain: CASIPCSAHLAGNASASA
B21: HC101 (peptide)
chain: CAVVCCAMSYAGNASASA
B22: HC1295 (peptide)
chain: CASVPAEILRAGNASASA
B23: HC921 (peptide)
chain: CAYDAGCAWYAGNASASA
B24: HC543 (peptide)
chain: CALVSFLVFFAGNASASA
B25: FS-3092 (peptide)
chain: CARSRRAATSAGNASASA
B26: FS-194 (peptide)
chain: CASQGRRRRPAGNASASA
B27: FS-1975 (peptide)
chain: CARSNRDVFVAGNASASA
B28: HC218 (peptide)
chain: CARSRNLGKVAGNASASA
B29: FS-1407 (peptide)
chain: CARSRRRRRPAGNASASA
B30: FS-2526 (peptide)
chain: CARSRKIAESAGNASASA
B31: FS-3239 (peptide)
chain: CARSRRTICVAGNASASA
B32: FS-3234 (peptide)
chain: CARSFRSVTSAGNASASA
B33: FS-2815 (peptide)
chain: CARSRRAVSVAGNASASA
B34: FS-3265 (peptide)
chain: CARSRRTWELAGNASASA
B35: FS-2238 (peptide)
chain: CARSRKAVDWAGNASASA
B36: FS-1052 (peptide)
chain: CAPPSRRRRPAGNASASA
B37: HC2570 (peptide)
chain: CASTPCSAHVAGNASASA
B38: HC1147 (peptide)
chain: CASGSWLRDIAGNASASA
B39: HC757 (peptide)
chain: CAVDFIPVENAGNASASA
B40: FS-474 (peptide)
chain: CAPNSPSKRGAGNASASA
B41: FS-1377 (peptide)
chain: CAMWERYCRGAGNASASA
B42: FS-313 (peptide)
chain: CAVTVRWKRGAGNASASA
B43: FS-286 (peptide)
chain: CAQQSRSKRGAGNASASA
B44: FS-1177 (peptide)
chain: CAVLQRSKRGAGNASASA
B45: FS-790 (peptide)
chain: CAHCSRSKRPAGNASASA

Target: furin, P09958
Sequence (P09958 whole entry): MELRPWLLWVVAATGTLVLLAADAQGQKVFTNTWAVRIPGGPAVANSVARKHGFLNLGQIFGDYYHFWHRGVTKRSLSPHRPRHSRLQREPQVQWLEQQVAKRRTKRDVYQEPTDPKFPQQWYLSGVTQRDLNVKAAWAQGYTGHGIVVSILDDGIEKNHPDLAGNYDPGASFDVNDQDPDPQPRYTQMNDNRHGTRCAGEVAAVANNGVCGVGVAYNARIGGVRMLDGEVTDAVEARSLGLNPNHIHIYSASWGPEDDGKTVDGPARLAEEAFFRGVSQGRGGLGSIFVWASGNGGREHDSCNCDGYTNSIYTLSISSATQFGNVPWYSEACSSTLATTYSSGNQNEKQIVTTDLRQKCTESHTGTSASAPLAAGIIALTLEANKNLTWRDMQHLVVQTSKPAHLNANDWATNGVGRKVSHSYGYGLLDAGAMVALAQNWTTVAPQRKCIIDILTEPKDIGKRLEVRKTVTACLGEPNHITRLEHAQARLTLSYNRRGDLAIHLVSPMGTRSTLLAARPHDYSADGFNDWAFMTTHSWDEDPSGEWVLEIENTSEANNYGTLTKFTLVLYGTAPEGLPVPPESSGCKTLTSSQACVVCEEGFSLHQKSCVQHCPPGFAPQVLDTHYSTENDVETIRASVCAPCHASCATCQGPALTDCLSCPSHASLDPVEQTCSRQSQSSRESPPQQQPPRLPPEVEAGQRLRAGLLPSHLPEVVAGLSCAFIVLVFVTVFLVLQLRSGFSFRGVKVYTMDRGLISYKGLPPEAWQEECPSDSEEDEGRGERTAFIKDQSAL
Assay: furin cleavage Z-score vs untreated control; higher = more cleavage, active = 3.5 or more, inactive = 1 or less, 8 variable residues between constant flanks
Method in brief: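 Purified furin cleaved 8-mer peptides that were fused to a cDNA oligonucleotide and held on magnetic beads by their N-terminus. Each 0.01 ml reaction used a 1:10 enzyme:substrate ratio in 50 mM HEPES pH 7.5 with CaCl2 and NaCl and ran 7.5, 15 or 30 min. Released DNA was adapter-tagged by PCR and sequenced, and read counts gave abundance. The cleavage Z-score came from log counts against furin-free reactions, lowess-adjusted and scaled by median absolute deviation.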

Sequence | furin cleavage Z-score (7.5 min) | furin cleavage Z-score (15 min) | furin cleavage Z-score (30 min)
B1 | 1.55 | 0.971 (inactive) | 1.19
B2 | -0.171 (inactive) | 0.902 (inactive) | 0.436 (inactive)
B3 | -0.316 (inactive) | -0.713 (inactive) | -1.52 (inactive)
B4 | 5.3 (active) | 8.17 (active) | 8.7 (active)
B5 | 2.68 | 3.79 (active) | 6.77 (active)
B6 | -1.7 (inactive) | -2.37 (inactive) | -1.44 (inactive)
B7 | 1.89 | 0.961 (inactive) | 3.45
B8 | 9.36 (active) | 11.9 (active) | 7.99 (active)
B9 | -0.863 (inactive) | -0.739 (inactive) | -0.913 (inactive)
B10 | -1.13 (inactive) | 0.099 (inactive) | -1.54 (inactive)
B11 | 1.85 | -0.535 (inactive) | 0.212 (inactive)
B12 | 4.81 (active) | 5.74 (active) | 5.33 (active)
B13 | -0.747 (inactive) | -0.988 (inactive) | -0.963 (inactive)
B14 | 5.51 (active) | 8.6 (active) | 7.9 (active)
B15 | 3.03 | 4.42 (active) | 4.27 (active)
B16 | -1.98 (inactive) | -0.17 (inactive) | -0.107 (inactive)
B17 | 7.76 (active) | 7.46 (active) | 7.12 (active)
B18 | 0.0863 (inactive) | 1 | 1.34
B19 | -0.594 (inactive) | 1.74 | -0.243 (inactive)
B20 | 0.328 (inactive) | 0.418 (inactive) | 0.274 (inactive)
B21 | 1.72 | 0.536 (inactive) | 0.579 (inactive)
B22 | 0.956 (inactive) | 1.63 | 1.9
B23 | 1.18 | 0.654 (inactive) | 0.883 (inactive)

Sequence | furin cleavage Z-score (7.5 min) | furin cleavage Z-score (15 min) | furin cleavage Z-score (30 min)
B24 | -1.85 (inactive) | -1.89 (inactive) | -0.773 (inactive)
B25 | 10.1 (active) | 11.9 (active) | 9.59 (active)
B26 | -0.188 (inactive) | 0.828 (inactive) | 0.793 (inactive)
B27 | 1.39 | 1.28 | 0.58 (inactive)
B28 | 1.83 | 3.1 | 0.167 (inactive)
B29 | 4.05 (active) | 4.27 (active) | 4.75 (active)
B30 | -1.24 (inactive) | -0.08 (inactive) | -0.238 (inactive)
B31 | 3.04 | 0.821 (inactive) | 3.9 (active)
B32 | -0.371 (inactive) | 0.166 (inactive) | 0.853 (inactive)
B33 | 4.34 (active) | 4.32 (active) | 4.26 (active)
B34 | -1.05 (inactive) | 3.1 | 1.34
B35 | -0.617 (inactive) | 2.48 | 2.21
B36 | 0.863 (inactive) | 0.662 (inactive) | 0.635 (inactive)
B37 | 0.366 (inactive) | 0.384 (inactive) | 0.66 (inactive)
B38 | -1.83 (inactive) | -1.36 (inactive) | 0.113 (inactive)
B39 | -0.627 (inactive) | -0.626 (inactive) | -2 (inactive)
B40 | 0.58 (inactive) | -0.142 (inactive) | 0.811 (inactive)
B41 | 1.18 | 1.38 | 0.416 (inactive)
B42 | 10.9 (active) | 12.2 (active) | 8.51 (active)
B43 | 7.44 (active) | 8.25 (active) | 7.09 (active)
B44 | 10.8 (active) | 9.33 (active) | 7.91 (active)
B45 | 0.521 (inactive) | 0.407 (inactive) | -1.15 (inactive)
